Screen size: about 310,000 compounds; about 14,000 (4.5%) showed an effect of 50% or more. The effect is printed as a negative number. The list comes from a sample in which strong results are over-represented; it also holds similar structures and randomly drawn compounds.
What follows are molecules tested against human ether-à-go-go-related gene (hERG) potassium channel (human, UniProt Q12809) (assay: primary screen, population patch clamp on CHO cells stably expressing hERG; higher = less effect of the substance).
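Note: peak tail current of the secondary pulse compared with the same well before compound.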

human ether-à-go-go-related gene (hERG) potassium channel, sequence (Q12809 whole entry, looked up): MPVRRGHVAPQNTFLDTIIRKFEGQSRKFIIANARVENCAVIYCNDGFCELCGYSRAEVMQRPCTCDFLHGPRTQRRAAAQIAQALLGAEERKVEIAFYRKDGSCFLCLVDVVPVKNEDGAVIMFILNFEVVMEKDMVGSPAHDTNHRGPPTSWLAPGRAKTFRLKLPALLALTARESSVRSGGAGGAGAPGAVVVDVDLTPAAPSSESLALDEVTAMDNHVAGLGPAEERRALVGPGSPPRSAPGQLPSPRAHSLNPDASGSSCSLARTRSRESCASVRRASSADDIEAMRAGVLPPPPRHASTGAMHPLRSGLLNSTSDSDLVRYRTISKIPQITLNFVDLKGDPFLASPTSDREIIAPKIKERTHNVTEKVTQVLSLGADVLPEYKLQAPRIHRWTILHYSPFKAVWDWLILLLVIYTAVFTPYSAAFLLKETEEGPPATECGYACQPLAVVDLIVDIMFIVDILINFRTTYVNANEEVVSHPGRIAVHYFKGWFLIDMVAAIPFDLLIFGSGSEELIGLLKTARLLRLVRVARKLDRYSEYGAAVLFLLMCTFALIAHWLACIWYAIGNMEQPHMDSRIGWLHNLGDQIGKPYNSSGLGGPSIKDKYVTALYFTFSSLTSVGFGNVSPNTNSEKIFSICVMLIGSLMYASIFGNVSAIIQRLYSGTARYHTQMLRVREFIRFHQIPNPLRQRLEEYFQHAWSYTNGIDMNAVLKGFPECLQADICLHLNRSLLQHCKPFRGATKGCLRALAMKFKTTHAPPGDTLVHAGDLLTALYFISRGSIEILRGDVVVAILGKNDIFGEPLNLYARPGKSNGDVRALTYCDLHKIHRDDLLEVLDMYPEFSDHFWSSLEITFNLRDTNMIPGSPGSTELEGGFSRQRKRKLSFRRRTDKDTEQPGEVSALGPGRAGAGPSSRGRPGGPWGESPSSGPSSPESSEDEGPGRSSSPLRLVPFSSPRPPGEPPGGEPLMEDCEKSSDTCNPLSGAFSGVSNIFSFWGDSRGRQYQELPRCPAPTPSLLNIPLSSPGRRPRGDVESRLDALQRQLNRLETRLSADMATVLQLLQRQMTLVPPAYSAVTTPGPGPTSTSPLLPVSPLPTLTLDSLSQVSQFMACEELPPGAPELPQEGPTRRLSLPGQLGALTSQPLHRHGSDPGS

| Compound | hERG current change (%, negative = inhibition) at 10uM |
| --- | --- |
| N=c1c2c3c(sc2nc2n1CCCCC2)CCCC3 | -45.2% |
| Cc1ccsc1C(=O)OCC(=O)NCCNC(=O)COC(=O)c1sccc1C | 15.7% |
| CCOc1ccc(C(=O)NC2CCN(CC(=O)NCc3ccccc3)CC2)cc1 | -29.3% |
| COC(=O)c1cc(C(=O)OCC(=O)NC2CCCCCCC2)cc([N+](=O)[O-])c1 | -7.58% |
| CC(CC1CC(C)(C)OC1=O)C(=O)Nc1ccc([N+](=O)[O-])cc1 (centres unmarked) | -51.4% |
| Cc1ccc(-c2cccc(OC(=O)c3ccccc3F)c2)cc1 | 5.02% |
| CCCCc1cc(=O)oc2c(C)c(OCC(=O)N3CCC(C(=O)O)(c4ccccc4)CC3)ccc12 | 6.82% |
| CC(C)(C)C(=O)NC1CCSC1=O (centres unmarked) | 8.46% |
| CCOC(=O)COn1c(=O)c(-c2ccc(Cl)cc2)[n+]([O-])c2ccccc21 | -4.24% |
| CN1CCN(C(=O)C2=C[C@H](c3ccc(Br)cc3)C[C@H](OCCCCO)O2)CC1 | -47.7% |
| COc1ccccc1-n1cc(CN2CCCC(CO)(Cc3cccc(Cl)c3)C2)cn1 (centres unmarked) | -49.5% |
| Cc1[nH]c2c(C(F)(F)F)cccc2c1CCN.Cl | -1.49% |
| O=C(Nc1ccc(N2CCCC2)c(Cl)c1)c1ccc(Br)o1 | -7.29% |
| Cc1nn(Cc2ccc(Cl)cc2)c(C)c1NC(=O)Cn1nc([N+](=O)[O-])c(Cl)c1C | 2.42% |
| COc1ccc(NC(=O)C(=O)N/N=C\c2ccc(CNC(=O)C(=O)Nc3ccc(C)c(C)c3)o2)c(OC)c1 | 9.12% |
| COc1ccc(S(=O)(=O)NCc2cccnc2)cc1OC | 17.1% |
| CCN(CC)S(=O)(=O)c1ccc(N2CCOCC2)c(NC(=O)c2ccccc2F)c1 | -15.8% |
| Cc1ccc(-c2nc(CS(=O)CC(=O)NCCN(CC(C)C)CC(C)C)c(C)o2)cc1 (centres unmarked) | -19.4% |
| CC(/C=C/c1ccco1)=N\NC(=O)c1cc(C)[nH]n1 | 5.55% |
| COCCNc1c(-c2ccc(OC)cc2)nc2ccc(Cl)cn12 | -39.5% |
| CC[N+](CC)(CC#Cc1ccccc1)CC(=O)c1ccc(Cl)cc1 | -60.3% |
| CCC1CCCCN1CCCNC(=O)CNC(=O)c1nn(-c2ccc(OC)cc2)c(=O)c2ccccc12 (centres unmarked) | -31.9% |
| CCN(Cc1ccncc1)C(=O)c1ccco1 | -73.5% |

| Compound | hERG current change (%, negative = inhibition) at 10uM |
| --- | --- |
| Cc1ccc2c(c1)nnn2C1CCN(C(=O)c2ccccc2F)CC1 | -18.1% |
| CCOc1ccc(C2c3[nH]c4ccccc4c3CCN2C(=O)Cn2cncn2)cc1 (centres unmarked) | -15% |
| Cc1ccc(C2=NN(S(C)(=O)=O)C(c3ccc4c(c3)OCO4)C2)cc1 (centres unmarked) | -2% |
| CS(=O)(=O)Nc1cccc(C2=NN(S(=O)(=O)c3ccccc3)C(c3cccs3)C2)c1 (centres unmarked) | -1.94% |
| Cc1onc(-c2ccccc2)c1C(=O)N1CCN(Cc2ccc3c(c2)OCO3)CC1.Cl | 17.5% |
| C#Cc1ccc([C@H]2C=C(C(=O)N3CCN(Cc4ccc5c(c4)OCO5)CC3)O[C@@H](OCc3ccc(CO)cc3)C2)cc1 | -7.23% |
| CCS(=O)(=O)Nc1cccc(C2=NN(S(C)(=O)=O)C(c3ccccc3)C2)c1 (centres unmarked) | -14.6% |
| C=CCc1ccccc1OCC(O)CN1CCN(c2ccc(OC)cc2)CC1.Cl (centres unmarked) | -66.5% |
| c1ccc(CNc2ncnc3c2oc2ccccc23)nc1 | -1.56% |
| O=C(NCC(c1cccnc1)N1CCOCC1)C1CCCCC1 (centres unmarked) | 5% |
| Cl.c1ccc(CCNCc2cccnc2)cc1 | -0.175% |
| COc1ccc(N2CCN(c3ccc(NC(=O)C4CCCCC4)cc3C#N)CC2)cc1 | 15.2% |
| Cl.N=c1c2c(n(Cc3ccc(Cl)cc3)c3c1CCC3)CCC2 | -2.06% |
| CCCN(CCC)Cc1cc2ccccc2c2c1COC2 | -29% |
| Cc1ccc(-c2cc(C(=O)NCCCn3ccnc3)c3cc(Br)ccc3n2)o1 | -73.8% |
| Cc1ccc(-c2cnco2)cc1 | 11.9% |
| O=C(C1=C[C@@H](c2ccc(Br)cc2)C[C@@H](OCCCCO)O1)N1CCN(Cc2ccccc2)CC1 | -91.7% |
| COc1ccc(CCNC(=O)C2CCN(S(=O)(=O)c3ccc(C)cc3)CC2)cc1 | 0.741% |
| CCOC(=O)c1nnn(CC(=O)Nc2cccc(Cl)c2C)c1C(=O)OCC | 4.51% |
| COc1ccc(/C=C(/NC(=O)c2ccccc2)C(=O)N2CCCCC2)cc1 | -1.39% |
| Cc1ccc(C(=O)N2CCN(c3ccc([N+](=O)[O-])c(NCc4ccco4)c3)CC2)cc1 | -50.5% |
| CSCC[C@H](NC(=O)Nc1ccc(S(N)(=O)=O)cc1)C(=O)O | 9.48% |
| COc1ccc(-c2csc3ncnc(N4CCN(C(=O)c5ccco5)CC4)c23)cc1 | -75.3% |

| Compound | hERG current change (%, negative = inhibition) at 10uM |
| --- | --- |
| O=C(Nc1ccc(F)cc1F)C1CCCN(c2ncnc3c2nc2n3CCCCC2)C1 (centres unmarked) | -62% |
| CCCCC1C(=O)N(c2ccccc2)N(c2ccc(O)cc2)C1=O (centres unmarked) | -9% |
| Cc1cccc(-c2nsc(SCC(=O)NCc3ccco3)n2)c1 | 15% |
| CCn1c(=O)c(C(=O)CN2CCN(S(=O)(=O)c3ccccc3)CC2)c(N)n(Cc2ccccc2)c1=O | -14.6% |
| COc1ccc(C(=O)N/C(=C\c2ccco2)C(=O)NCCN2CCOCC2)cc1 | 8.33% |
| COCc1cc(CN2CCN(CCc3ccccc3)C(CCO)C2)ccc1OC (centres unmarked) | -56.9% |
| O=C(Nc1ccc(Br)cc1)C1CCCC1 | 9.31% |
| CCSc1nc2cc(OC)c(OC)cc2c(=O)n1CC | -2.16% |
| Cc1cc2c(c(=O)o1)C(c1cccs1)C(C#N)=C(N)O2 (centres unmarked) | 4% |
| COc1ccc(CCNC(=S)Nc2ccc(S(=O)(=O)Nc3ncccn3)cc2)cc1OC | 21.2% |
| CCN1CCN(Cc2ccc(NC(=O)c3cc(NC(=O)c4cc(-c5ccc(OC)cc5)n[nH]4)cc(OC)c3)cc2C(F)(F)F)CC1 | 11.9% |
| Cc1ccccc1CNC(=O)CCCn1ncn2c(cc3occc32)c1=O | -14.7% |
| COc1ccc(C)cc1NC(=S)N1CC(C)OC(C)C1 (centres unmarked) | -11.5% |
| COc1ccc(-c2cnnn2-c2ccc([N+](=O)[O-])cc2)cc1 | -64.6% |
| CC(=O)Nc1ccc(S(=O)(=O)N2CCC(c3nc4ccccc4[nH]3)CC2)cc1 | -18.4% |
| Cc1ccc(S(=O)(=O)N2CCC(N3CCC(C)CC3)CC2)cc1 | -29.1% |
| CC1CCCC(NC(=O)CCNC(=O)c2ccc(Br)cc2)C1C (centres unmarked) | -0.231% |
| O=C(c1ccc(Cl)cc1)C1CCCN(Cc2cnn(-c3ccccc3)c2)C1 (centres unmarked) | -74.6% |
| COc1cccc(-c2ccc(NC(=O)C3CCCN(CCCn4nc(C)cc4C)C3)cc2)c1 (centres unmarked) | -66% |
| CCCCCc1c(O)nc(SCCN(CC)CC)[nH]c1=O.Cl | 9.87% |
| CC1CCCC(NC(=O)CCC(=O)NCc2ccccc2)C1C (centres unmarked) | 11.5% |
| COC(=O)C1=C(C)OC(N)=C(C#N)C1c1cc2cccc(C)c2nc1Cl (centres unmarked) | -5.39% |
| O=C(NCC(=O)N1CCN(C(=O)c2ccccc2)CC1)c1ccccc1 | 5.05% |

| Compound | hERG current change (%, negative = inhibition) at 10uM |
| --- | --- |
| CNC(=S)N1CCN(CCN=Cc2c(O)n(-c3ccc(C)cc3)c(=S)[nH]c2=O)CC1 | 21.2% |
| CNC(=S)N(Cc1ccc(OC)cc1)Cc1cc2cc(C)ccc2[nH]c1=O | 18% |
| O=C(c1ccc(-c2nc3ccccc3s2)o1)N1CCN(c2ccccc2O)CC1 | 11.6% |
| COc1ccc(C2=NS(=O)(=O)N(C)C(C(=O)N3CCCCC3)=C2)cc1OC | -4.54% |
| O=C1CCN(CCc2ccccc2)CCN1[C@H](CO)Cc1ccccc1 | -44.4% |
| Cc1ccc(S(=O)(=O)NC(=O)N(C)C2CCCCC2)cc1 | 9.07% |
| Cc1nc(C)c(-c2csc(NCc3ccco3)n2)s1 | -10.9% |
| O=[N+]([O-])c1cccc(-n2nncc2-c2ccccc2)c1 | -1.23% |
| COc1ccc(CN(C)CC(O)COc2ccc(-c3ccccc3)cc2)cc1OC (centres unmarked) | -69.4% |
| COc1ccc2c(c1)CCc1sc(NC(=O)c3ccc(C)cc3)nc1-2 | 10.9% |
| O=C(CCCN1C(=O)c2ccccc2C1=O)N1CCC(c2ccccc2)C1 (centres unmarked) | -58.6% |
| O=C(Nc1cccc(-n2cnnn2)c1)c1ccc(C(F)(F)F)cc1 | -15.3% |
| CN(C)c1ccc(/C=C(/NC(=O)c2ccccc2)C(=O)NCCCn2ccnc2)cc1 | 0.277% |
| CCc1ccc(CNC(=O)c2ccc(OC)c(OC3CCN(C(C)C)CC3)c2)nc1 | -7.31% |
| Cc1ccc(OCC(=O)Nc2ccc(N3CCN(C(=O)c4ccc(C)cc4)CC3)cc2)cc1 | 9.99% |
| CCCN1C(=O)/C(=c2\s/c(=C3\C=Cc4ccccc4N3CC)c(=O)n2-c2ccccc2)SC1=S | 8.95% |
| Cc1ccccc1NC(=O)NCCCN1CCN(c2ccccc2)CC1 | -50.7% |
| Cc1nc2nc(SCC(=O)N3CCC4(CC3)OCCO4)nn2c(C)c1Cc1ccccc1 | -24.9% |
| Cn1nc(-c2ccccc2)c2nc3ccccc3nc21 | -5.31% |
| Cc1cc(O)cc(=O)n1Cc1ccccc1 | 12% |

Source: article PMC4336329 (PLoS ONE, 2015)
